Assay results published in the supplement of paper PMC4466140.

Tests used:
Experiment in all cases: SPOT peptide array binding signal intensity (averaged, normalized) (arbitrary units (background-subtracted, floor 0; scale differs between SH3 domains)); higher = stronger binding of the SH3 domain to the peptide
[1] = target: AgAbp1
Summary of the method: (§1)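 The binding signal is the normalized, background-subtracted spot intensity averaged over replicates; its arbitrary units differ between domains. It was obtained by incubating 10 μg/ml GST-fused SH3 domains from four yeast species overnight at 4°C in TBS-based blocking buffer on cellulose membranes with synthetic 15-mer peptides, cysteines replaced by serines, then detecting with anti-GST antibody, HRP anti-mouse secondary and luminol.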

[2] = target: AgBbc1
Summary of the method: as §1

[3] = target: AgBem1-D1
Summary of the method: as §1

[4] = target: AgBzz1-D1
Summary of the method: as §1

[5] = target: AgBzz1-D2
Summary of the method: as §1

[6] = target: AgCyk3
Summary of the method: as §1

[7] = target: AgFus1
Summary of the method: as §1

[8] = target: AgHof1
Summary of the method: as §1

[9] = target: AgHse1
Summary of the method: as §1

[10] = target: AgLsb1
Summary of the method: as §1

[11] = target: AgLsb4
Summary of the method: as §1

[12] = target: AgMyo5
Summary of the method: as §1

[13] = target: AgNbp2
Summary of the method: as §1

[14] = target: AgRvs167
Summary of the method: as §1

[15] = target: AgSho1
Summary of the method: as §1

[16] = target: AgSla1-D1-D2
Summary of the method: as §1

[17] = target: AgSla1-D3
Summary of the method: as §1

[18] = target: CaAbp1-D1
Summary of the method: as §1

[19] = target: CaAbp1-D2
Summary of the method: as §1

[20] = target: CaBbc1
Summary of the method: as §1

[21] = target: CaBem1-D1
Summary of the method: as §1

[22] = target: CaBzz1-D1
Summary of the method: as §1

[23] = target: CaBzz1-D2
Summary of the method: as §1

[24] = target: CaCyk3
Summary of the method: as §1

[25] = target: CaFus1
Summary of the method: as §1

[26] = target: CaHof1
Summary of the method: as §1

[27] = target: CaHse1
Summary of the method: as §1

[28] = target: CaLsb1
Summary of the method: as §1

[29] = target: CaLsb4
Summary of the method: as §1

[30] = target: CaMyo5
Summary of the method: as §1

[31] = target: CaNbp2
Summary of the method: as §1

[32] = target: CaRvs167
Summary of the method: as §1

[33] = target: CaRvs167-3
Summary of the method: as §1

[34] = target: CaSho1
Summary of the method: as §1

[35] = target: CaSla1-D1-D2
Summary of the method: as §1

[36] = target: CaSla1-D3
Summary of the method: as §1

[37] = target: ScAbp1
Summary of the method: as §1

[38] = target: ScBbc1
Summary of the method: as §1

[39] = target: ScBem1-D1
Summary of the method: as §1

[40] = target: ScBzz1-D1
Summary of the method: as §1

[41] = target: ScBzz1-D2
Summary of the method: as §1

[42] = target: ScCyk3
Summary of the method: as §1

[43] = target: ScFus1
Summary of the method: as §1

[44] = target: ScHof1
Summary of the method: as §1

[45] = target: ScHse1
Summary of the method: as §1

[46] = target: ScLsb1
Summary of the method: as §1

[47] = target: ScLsb2
Summary of the method: as §1

[48] = target: ScLsb3
Summary of the method: as §1

[49] = target: ScLsb4
Summary of the method: as §1

[50] = target: ScMyo3
Summary of the method: as §1

[51] = target: ScMyo5
Summary of the method: as §1

[52] = target: ScNbp2
Summary of the method: as §1

[53] = target: ScPex13
Summary of the method: as §1

[54] = target: ScRvs167
Summary of the method: as §1

[55] = target: ScSho1
Summary of the method: as §1

[56] = target: ScSla1-D1-D2
Summary of the method: as §1

[57] = target: ScSla1-D3
Summary of the method: as §1

[58] = target: SpAbp1-D1
Summary of the method: as §1

[59] = target: SpBbc1
Summary of the method: as §1

[60] = target: SpBzz1-D1
Summary of the method: as §1

[61] = target: SpBzz1-D2
Summary of the method: as §1

[62] = target: SpCyk3
Summary of the method: as §1

[63] = target: SpHof1
Summary of the method: as §1

[64] = target: SpHof1-2
Summary of the method: as §1

[65] = target: SpHof1-3
Summary of the method: as §1

[66] = target: SpHse1
Summary of the method: as §1

[67] = target: SpLsb1
Summary of the method: as §1

[68] = target: SpLsb4
Summary of the method: as §1

[69] = target: SpMyo1
Summary of the method: as §1

[70] = target: SpNbp2
Summary of the method: as §1

[71] = target: SpPex13
Summary of the method: as §1

[72] = target: SpRvs167
Summary of the method: as §1

[73] = target: SpSla1-D1-D2
Summary of the method: as §1

[74] = target: SpSla1-D3
Summary of the method: as §1

Binder: HRRRRVFSIPSLKSI
- SPOT peptide array binding signal intensity [1]: 65.5
- SPOT peptide array binding signal intensity [2]: 88.2
- SPOT peptide array binding signal intensity [3]: 426
- SPOT peptide array binding signal intensity [4]: 45
- SPOT peptide array binding signal intensity [5]: 28.5
- SPOT peptide array binding signal intensity [6]: 18
- SPOT peptide array binding signal intensity [7]: 1100
- SPOT peptide array binding signal intensity [8]: 117
- SPOT peptide array binding signal intensity [9]: 2250
- SPOT peptide array binding signal intensity [10]: 51.2
- SPOT peptide array binding signal intensity [11]: 264
- SPOT peptide array binding signal intensity [12]: 6
- SPOT peptide array binding signal intensity [13]: 470
- SPOT peptide array binding signal intensity [14]: 15.8
- SPOT peptide array binding signal intensity [15]: 168
- SPOT peptide array binding signal intensity [16]: 776
- SPOT peptide array binding signal intensity [17]: 11
- SPOT peptide array binding signal intensity [18]: 703
- SPOT peptide array binding signal intensity [19]: 734
- SPOT peptide array binding signal intensity [20]: 198
- SPOT peptide array binding signal intensity [21]: 100
- SPOT peptide array binding signal intensity [22]: 60
- SPOT peptide array binding signal intensity [23]: 69
- SPOT peptide array binding signal intensity [24]: 75
- SPOT peptide array binding signal intensity [25]: 1310
- SPOT peptide array binding signal intensity [26]: 0.5
- SPOT peptide array binding signal intensity [27]: 232
- SPOT peptide array binding signal intensity [28]: 2.5
- SPOT peptide array binding signal intensity [29]: 196
- SPOT peptide array binding signal intensity [30]: 3.5
- SPOT peptide array binding signal intensity [31]: 887
- SPOT peptide array binding signal intensity [32]: 103
- SPOT peptide array binding signal intensity [33]: 319
- SPOT peptide array binding signal intensity [34]: 1550
- SPOT peptide array binding signal intensity [35]: 49
- SPOT peptide array binding signal intensity [36]: 29.5
- SPOT peptide array binding signal intensity [37]: 38
- SPOT peptide array binding signal intensity [38]: 43.5
- SPOT peptide array binding signal intensity [39]: 76
- SPOT peptide array binding signal intensity [40]: 21
- SPOT peptide array binding signal intensity [41]: 51
- SPOT peptide array binding signal intensity [42]: 238
- SPOT peptide array binding signal intensity [43]: 1620
- SPOT peptide array binding signal intensity [44]: 3
- SPOT peptide array binding signal intensity [45]: 2170
- SPOT peptide array binding signal intensity [46]: 48.8
- SPOT peptide array binding signal intensity [47]: 12.5
- SPOT peptide array binding signal intensity [48]: 780
- SPOT peptide array binding signal intensity [49]: 44.5
- SPOT peptide array binding signal intensity [50]: 9.75
- SPOT peptide array binding signal intensity [51]: 8
- SPOT peptide array binding signal intensity [52]: 841
- SPOT peptide array binding signal intensity [53]: ≤ 0
- SPOT peptide array binding signal intensity [54]: 95.5
- SPOT peptide array binding signal intensity [55]: 1320
- SPOT peptide array binding signal intensity [56]: 321
- SPOT peptide array binding signal intensity [57]: 12.8
- SPOT peptide array binding signal intensity [58]: 293
- SPOT peptide array binding signal intensity [59]: 12
- SPOT peptide array binding signal intensity [60]: 122
- SPOT peptide array binding signal intensity [61]: 0.5
- SPOT peptide array binding signal intensity [62]: 6
- SPOT peptide array binding signal intensity [63]: 322
- SPOT peptide array binding signal intensity [64]: 51.2
- SPOT peptide array binding signal intensity [65]: 622
- SPOT peptide array binding signal intensity [66]: 997
- SPOT peptide array binding signal intensity [67]: 11
- SPOT peptide array binding signal intensity [68]: 372
- SPOT peptide array binding signal intensity [69]: 8.25
- SPOT peptide array binding signal intensity [70]: 1660
- SPOT peptide array binding signal intensity [71]: 21
- SPOT peptide array binding signal intensity [72]: 55.8
- SPOT peptide array binding signal intensity [73]: ≤ 0
- SPOT peptide array binding signal intensity [74]: 30
